Each structure is given as a SMILES string. “And” between values parts separate entries of the source, which are not always exact repeats. Equal entries are not always repeated. A number with no mark means an inactive call. Inconclusive results are not listed. The source made the active and inactive calls. Unless noted, calls come from the whole dose curve; as a rule, active = well fitted curve in either direction with a large enough effect (not every such curve was filed as active); inconclusive = small, poorly fitted or top-dose-only effect, or another doubt; inactive = flat fitted curve, though single readings scatter.

Experimental findings from PubChem BioAssay (NCATS) are described below.

Glucocorticoid receptor (Homo sapiens), sequence (P04150 whole entry, looked up, the tested form may be a part): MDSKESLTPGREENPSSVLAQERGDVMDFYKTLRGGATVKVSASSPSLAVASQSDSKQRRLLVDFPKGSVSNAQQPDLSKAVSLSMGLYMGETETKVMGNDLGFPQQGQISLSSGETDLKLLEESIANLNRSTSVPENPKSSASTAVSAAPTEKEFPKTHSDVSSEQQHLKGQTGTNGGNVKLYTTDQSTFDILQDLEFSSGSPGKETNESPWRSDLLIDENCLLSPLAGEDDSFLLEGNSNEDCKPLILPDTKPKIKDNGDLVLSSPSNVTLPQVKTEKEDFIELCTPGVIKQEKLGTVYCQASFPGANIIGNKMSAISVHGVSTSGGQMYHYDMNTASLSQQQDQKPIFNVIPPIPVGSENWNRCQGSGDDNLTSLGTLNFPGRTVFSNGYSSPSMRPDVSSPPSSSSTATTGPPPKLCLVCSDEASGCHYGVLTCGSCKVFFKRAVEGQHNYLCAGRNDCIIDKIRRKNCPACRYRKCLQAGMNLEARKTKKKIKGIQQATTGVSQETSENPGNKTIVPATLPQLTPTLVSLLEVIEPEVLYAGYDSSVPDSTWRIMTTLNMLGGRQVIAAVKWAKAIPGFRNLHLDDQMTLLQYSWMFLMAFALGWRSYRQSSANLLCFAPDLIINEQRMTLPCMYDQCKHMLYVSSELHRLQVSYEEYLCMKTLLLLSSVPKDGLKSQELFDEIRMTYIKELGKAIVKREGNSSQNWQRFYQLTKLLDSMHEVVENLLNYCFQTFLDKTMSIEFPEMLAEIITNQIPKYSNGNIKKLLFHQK

The first test has as its target Glucocorticoid receptor (Homo sapiens) (UniProt P04150). Briefly: GR-EFC Redistribution (AID 451; calls by dose curve; note: potency is the fitted concentration of half-maximal effect). The note with it: CHO-K1 GR-EFC translocation, beta-gal luminescence, 2 h. The method, boiled down:
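Translocation of GR-ED fusion to nuclear EA restores b-gal, read by luminescence after 1 h room-temperature detection. Engineered CHO-K1 biosensor cells, 1,000/well, exposed 2 h at 37 C to titrations up to 46 uM final.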
On to `CCN(CC)C(=O)N[C@@H]1C=C2c3cccc4[nH]cc(c34)C[C@@H]2N(C)C1`, for which the Potency was more than 46 µM.

Consider `O=c1[nH]c2ccccc2n1C1CCN(CCCC(c2ccc(F)cc2)c2ccc(F)cc2)CC1`, for which the Potency is > 46 µM and > 20.6 µM.

As for `COc1ccccc1N1CCNCC1`, the Potency was more than 46 µM.

On to `CN(C)CCN(C)CCc1ccc(Cl)c(Cl)c1`, for which the Potency is more than 46 µM.

Turning to `c1ccc(C2CC2)c(OCC2=NCCN2)c1`, the Potency was more than 46 µM.

Take `Fc1ccc(C(OCCN2CCN(CCCc3ccccc3)CC2)c2ccc(F)cc2)cc1`: the Potency is > 46 µM and > 20.6 µM.

`CCCN1CCC[C@@H]2Cc3[nH]ncc3C[C@H]21`: the Potency was > 46 µM and > 20.6 µM.

`Cc1ccc(S(=O)(=O)N[C@@H](CCCCN)C(=O)CCl)cc1`: the Potency is more than 46 µM.

As for `C#CCN(C)[C@H](C)Cc1ccccc1`, the Potency was more than 46 µM.

Consider `COC1(CS(=O)c2ccccc2)CCN(CCc2c[nH]c3ccc(F)cc23)CC1` (configuration not stated), for which the Potency was more than 46 µM.

Regarding `O=P1(NCCCl)OCCCN1CCCl` (configuration not stated), the Potency was more than 20.6 µM.

Regarding `NP(N)(=O)NC(=O)c1ccc(F)cc1`, the Potency is more than 46 µM.

With `Clc1cccc(N2CCNCC2)c1`, the Potency is more than 46 µM.

As for `Cc1ncc(CNC(=O)N(CCCl)N=O)c(N)n1`, the Potency was more than 46 µM.

Consider `NCC1(CC(=O)O)CCCCC1`, for which the Potency is > 46 µM and > 20.6 µM.

With `O=[N+]([O-])c1cc([As](=O)(O)O)ccc1O`, the Potency was more than 20.6 µM.

Turning to `C=C(C)[C@H]1Cc2c(ccc3c2O[C@@H]2COc4cc(OC)c(OC)cc4[C@@H]2C3=O)O1`, the Potency is more than 46 µM.

A further test deals with Mitogen-activated protein kinase 10 (Mus musculus) (UniProt Q61831). The test can be described thus: JNK3 AlphaScreen Assay (AID 530).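 Note: kinase came from lysate of stimulated human HepG2 cells; signal reports phosphorylation of biotinylated GST-cJun 1-79 at Ser73 with 10 µM ATP; % is set by controls: 0 for no effect and ±100 for the full control effect.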 The note with it: JNK3 lysate, c-Jun phosphorylation; series mostly up to 57.1 µM. The method, boiled down:
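Compound titrations were preincubated 15 minutes at room temperature with substrate, antibody and pre-activated JNK3-containing HepG2 lysate. Reactions were started with 10 uM ATP and stopped with EDTA-containing bead buffer for AlphaScreen detection.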
On to `CCN(CC)C(=O)N[C@@H]1C=C2c3cccc4[nH]cc(c34)C[C@@H]2N(C)C1`, for which the result was inactive.

For `CCCN1CCC[C@@H]2Cc3nc(N)ncc3C[C@H]21`, the call was inactive.

`O=c1[nH]c2ccccc2n1C1CCN(CCCC(c2ccc(F)cc2)c2ccc(F)cc2)CC1`: the call was inactive.

As for `CCCC(C)(COC(N)=O)COC(=O)NC(C)C` (configuration not stated), the compound was called inactive.

On to `OCCOc1ccccc1`, for which the compound was classed as inactive.

Take `CN(C)CCN(C)CCc1ccc(Cl)c(Cl)c1`: the compound was classed as inactive.

With `c1ccc(C2CC2)c(OCC2=NCCN2)c1`, the result was inactive.

Regarding `Fc1ccc(C(OCCN2CCN(CCCc3ccccc3)CC2)c2ccc(F)cc2)cc1`, the compound was classed as inactive.

For the compound `CCCN1CCC[C@@H]2Cc3[nH]ncc3C[C@H]21`, the compound was classed as inactive.

`Clc1ccc(COC(Cn2ccnc2)c2ccc(Cl)cc2Cl)cc1` (configuration not stated): the compound was classed as inactive.

In the case of `Cc1ccc(S(=O)(=O)N[C@@H](CCCCN)C(=O)CCl)cc1`, the call was inactive.

On to `CCn1cc(C(=O)O)c(=O)c2ccc(C)nc21`, for which the compound was called inactive.

Regarding `C#CCN(C)[C@H](C)Cc1ccccc1`, the compound was called inactive.

On to `COC1(CS(=O)c2ccccc2)CCN(CCc2c[nH]c3ccc(F)cc23)CC1` (configuration not stated), for which the call was inactive.

Consider `O=P1(NCCCl)OCCCN1CCCl` (configuration not stated), for which the outcome was inactive.

In the case of `O=c1[nH]c2ccccc2n1CCCN1CCC(n2c(=O)[nH]c3cc(Cl)ccc32)CC1`, the result was inactive.

With `C[C@]12C/C(=C/O)C(=O)C[C@@H]1CC[C@@H]1[C@@H]2CC[C@@]2(C)[C@H]1CC[C@]2(C)O`, the compound was classed as inactive.

Consider `NP(N)(=O)NC(=O)c1ccc(F)cc1`, for which the result was inactive.

For `N[C@@H]1C[C@H]1c1ccccc1`, the compound was called inactive.

With `Oc1cccc2cccnc12`, the compound was called inactive.

As to `Clc1cccc(N2CCNCC2)c1`, the compound was classed as inactive.

In the case of `N[C@@H](Cc1ccc(N(CCCl)CCCl)cc1)C(=O)O`, the compound was called inactive.

As for `Cc1ncc(CNC(=O)N(CCCl)N=O)c(N)n1`, the compound was called inactive.

For the compound `Oc1ccc(Cl)cc1Cc1ccccc1`, the outcome was inactive.

Turning to `NCC1(CC(=O)O)CCCCC1`, the compound was called inactive.

On to `c1ccc2c(c1)Nc1ccccc1S2`, for which the outcome was inactive.

For `O=[N+]([O-])c1cc([As](=O)(O)O)ccc1O`, the result was inactive.

`NN=C(N)N`: the compound was called inactive.

Take `CCOP(=S)(OCC)Oc1cc(C)nc(C(C)C)n1`: the result was inactive.

Consider `NCC(O)c1ccc(O)cc1` (configuration not stated), for which the result was inactive.

For `Cc1cccc(C)c1NC1=NCCCS1`, the compound was called inactive.

In the case of `Nc1ccncc1`, the outcome was inactive.

Consider `Oc1ccccc1-c1ccccc1`, for which the call was inactive.

System in a further test: not listed separately
The test can be described thus: Cell Viability - N2a (AID 540; active = well fitted cell-killing curve with a large enough effect;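 note: plate controls were DMSO alone for no effect and tamoxifen control for full effect; nearly all actives have a fitted effect of over 45% in size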). The note with it: N2a mouse neuroblastoma cell viability; at 92.2 µM (top of the series). The method, boiled down: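 Luminescent ATP signal (CellTiter-Glo, 20 min at room temperature) served as the viability read-out after N2a cells were treated with compounds for 40 hours at 37 °C. Concentration-response data were fitted to the Hill equation for AC50.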
On to `CCCC(C)(COC(N)=O)COC(=O)NC(C)C` (configuration not stated), for which the activity change, negative = cytotoxicity is 4.75%.

Consider `OCCOc1ccccc1`, for which the activity change, negative = cytotoxicity was -13.3%.

As to `Clc1ccc(COC(Cn2ccnc2)c2ccc(Cl)cc2Cl)cc1` (configuration not stated), the activity change, negative = cytotoxicity is -110% (active).

Consider `Oc1cccc2cccnc12`, for which the activity change, negative = cytotoxicity was -89.1% (active).

Take `N[C@@H](Cc1ccc(N(CCCl)CCCl)cc1)C(=O)O`: the activity change, negative = cytotoxicity was -94.8% (active).

For `c1ccc2c(c1)Nc1ccccc1S2`, the activity change, negative = cytotoxicity was -21.6%.

With `CCOP(=S)(OCC)Oc1cc(C)nc(C(C)C)n1`, the activity change, negative = cytotoxicity is -3.66%.

As for `NCC(O)c1ccc(O)cc1` (configuration not stated), the activity change, negative = cytotoxicity is -14.9%.

Regarding `CNCC(O)c1ccc(O)cc1` (configuration not stated), the activity change, negative = cytotoxicity is -10.6%.

Turning to `Oc1ccccc1-c1ccccc1`, the activity change, negative = cytotoxicity was -8.25%.

System in a further test: not listed separately
Briefly: Cell Viability - NIH 3T3 (AID 541; active = well fitted cell-killing curve with a large enough effect; note: nearly all actives have a fitted effect of over 25% in size; note: potency is the fitted concentration of half-maximal effect;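 for activity change, negative = cytotoxicity: plate controls were DMSO alone for no effect and tamoxifen positive control for full effect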). The note with it: NIH 3T3 cell viability, qHTS; activity change, negative = cytotoxicity: at 92.2 µM (top of the series). The method, boiled down:
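Luminescent ATP signal (CellTiter-Glo) served as the viability read-out after NIH 3T3 cells were exposed to compounds over a concentration range for 40 hr at 37 °C. Hill-equation modelling of concentration-response data gave AC50.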
For orientation: In qHTS, concentration-response curves come from the screen itself.
In the case of `CCCC(C)(COC(N)=O)COC(=O)NC(C)C` (configuration not stated), the activity change, negative = cytotoxicity is -2.14%.

As to `OCCOc1ccccc1`, the activity change, negative = cytotoxicity is -18.9%.

Regarding `Clc1ccc(COC(Cn2ccnc2)c2ccc(Cl)cc2Cl)cc1` (configuration not stated), the activity change, negative = cytotoxicity was -82% (active).

With `C[C@]12C/C(=C/O)C(=O)C[C@@H]1CC[C@@H]1[C@@H]2CC[C@@]2(C)[C@H]1CC[C@]2(C)O`, the activity change, negative = cytotoxicity is -114% (active).

For the compound `Oc1cccc2cccnc12`, the Potency was 12.6 µM (active) and 10 µM (active).

As for `N[C@@H](Cc1ccc(N(CCCl)CCCl)cc1)C(=O)O`, the activity change, negative = cytotoxicity is -113% (active).

Take `Oc1ccc(Cl)cc1Cc1ccccc1`: the activity change, negative = cytotoxicity was -0.588%.

For `c1ccc2c(c1)Nc1ccccc1S2`, the activity change, negative = cytotoxicity was -26.2%.

For `CCOP(=S)(OCC)Oc1cc(C)nc(C(C)C)n1`, the activity change, negative = cytotoxicity is -10%.

For `NCC(O)c1ccc(O)cc1` (configuration not stated), the activity change, negative = cytotoxicity is -28.6%.

Consider `CNCC(O)c1ccc(O)cc1` (configuration not stated), for which the activity change, negative = cytotoxicity was 2.22%.

Consider `Oc1ccccc1-c1ccccc1`, for which the activity change, negative = cytotoxicity is -15.3%.
